PubChem BioAssay (NCI)
Where “and” joins values, the source holds several entries; their conditions need not be identical. Equal values may be shown once. This is part of a sample that, as a whole, favours compounds with a hit. Of some 79,000 tested, about 15% had one in any assay. No stated cut-off is given here; in the data, active means growth inhibition above about 70%; inactive means the rest.

Columns and labels:
[1] = NCI Yeast Anticancer Drug Screen. Data for the rad50 strain (AID 155);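 further: 0% = growth of vehicle-only cultures of the same strain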; conditions: S. cerevisiae rad50 strain growth inhibition; at 50.0 µM; hits give high values
Procedure, shortened: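 DNA repair mutant yeast, compound exposure, growth read-out; inhibition is taken relative to vehicle.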

[2] = NCI Yeast Anticancer Drug Screen. Data for the mec2-1 strain (AID 157); conditions: S. cerevisiae mec2-1 strain, at 50.0 µM, hits give high values
Procedure, shortened: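 Each compound was tested on mec2-1 yeast, a strain altered in DNA damage repair or cell cycle control. Growth inhibition is reported relative to vehicle.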

[3] = NCI Yeast Anticancer Drug Screen. Data for the sgs1 mgt1 strain (AID 161);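 further: 0% = growth of cultures given vehicle only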; conditions: S. cerevisiae sgs1 mgt1 strain, at 50.0 µM, hits give high values
Procedure, shortened: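 Read-out: growth inhibition vs vehicle controls. Cells: mutant yeast strain deficient in DNA damage repair.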

[4] = NCI Yeast Anticancer Drug Screen. Data for the cln2 rad14 strain (AID 165);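 further: 0% = growth equal to vehicle treated cultures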; conditions: S. cerevisiae cln2 rad14 strain, at 50.0 µM, hits give high values
Procedure, shortened: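 Test compounds were added to cln2 rad14 yeast cultures; inhibition of growth was then determined by comparison with vehicle treatment.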

[5] = NCI Yeast Anticancer Drug Screen. Data for the bub3 strain (AID 167); conditions: S. cerevisiae bub3 mutant strain, at 50.0 µM, hits give high values
Procedure, shortened: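 In this screen, a yeast mutant lacking normal mitotic checkpoint function is challenged with compound. Relative growth versus vehicle gives the inhibition value.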

[6] = NCI Yeast Anticancer Drug Screen. Data for the mlh1 rad18 strain (AID 175); conditions: S. cerevisiae mlh1 rad18 strain growth inhibition; at 50.0 µM; hits give high values
Procedure, shortened: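 Inhibition values reflect reduced growth of mutant yeast versus vehicle-treated controls following compound exposure; the mutations affect DNA damage repair.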

Measured: growth inhibition

CC(=O)OCCN(CCOC(C)=O)C(C)=O
inactive: [1] 22.6% and -2.1% | [2] 5.7% and 8.4% | [3] 19.1% and 0.4% | [4] 7.3% and -18.9% | [5] -1.45% and -10.7% | [6] 17.9% and -3.75%

Cc1ccc(C2SCC(=O)N2CCN2C(=O)CSC2c2ccc(C)o2)o1 (stereo unspecified)
inactive: [1] 7.1% and 5.95% | [2] 16.1% and 8.45% | [3] -2.45% and 17.6% | [4] 3.15% and -0.1% | [5] -1.45% and -3.45% | [6] 13.2% and -12.4%

NC(=O)c1nnn(Cc2ccccc2)c1N
inactive: [1] 5.55% and 31.2% | [2] 5.6% and -1.5% | [3] -3.05% and -4.65% | [4] -4.65% and -1.95% | [5] 6.9% and -5.2% | [6] 9.6% and 3.3%

CC(CC(N)C(=O)O)C(=O)O (stereo unspecified)
inactive: [1] -0.4% and -5.1% | [2] -4.75% and -22.6% | [3] -1.95% and -49.1% | [4] 0.25% and -68.8% | [5] 0.9% and -26.1% | [6] -1.85% and -17.2%

CN(C)CC1CCCC(CN2CCCCC2)C1=O (stereo unspecified)
inactive: [1] -13.3% and -7.95% | [2] -37.8% and 9.7% | [3] -33.5% and 8.2% | [4] 4.6% and -38.9% | [5] -11.6% and -9.5% | [6] -6.4% and 9.4%

COc1cc(C=O)ccc1O
inactive: [1] 0.2% and 12.1% | [2] -0.35% and 2.65% | [3] -5.95% and 15.9% | [4] 4.45% and 6.3% | [5] -1.9% and 13.4% | [6] 7.75% and 14.2%

NNc1nc2c(N)ncnc2n1C1OC(CO)C(O)C1O (stereo unspecified)
inactive: [1] -7% and 14% | [2] -5.05% and 15.8% | [3] 17.4% and 4.95% | [4] -21.1% and 15.2% | [5] 14.8% and 13.1% | [6] -5.95% and 10.6%

CCCCN(CCCC)CCCN
inactive: [1] 13.2% and 9.35% | [2] -1.45% and -6.9% | [3] -18.9% and -5.35% | [4] -11.6% and 9.8% | [5] 6.5% and -3.15% | [6] -9% and 11.7%

S=C(S)NCCNC(=S)S.[Cu+2]
inactive: [1] 1.15% and 27.4% | [2] -8.7% and -11.9% | [3] -0.6% and 6.45% | [4] -41.2% and -56.4% | [5] -18.2% and -14.6% | [6] 5.3% and -15.5%

CC(O)c1nc2c([nH]1)c(=O)n(C)c(=O)n2C (stereo unspecified)
inactive: [1] -4.3% and -3.1% | [2] -6.2% and -8.9% | [3] -5.6% and -2% | [4] -30.3% and -16.9% | [5] 5.7% and -13.9% | [6] 9.15% and -23.2%

O=C(O)CSc1nc2ccccc2s1
inactive: [1] -8.8% and -6.9% | [2] 1.7% and -9.8% | [3] -0.85% and -11.6% | [4] -28.8% and -12% | [5] 9.45% and -33.6% | [6] -12.7% and -48%
